About 14,000 (4.5%) of roughly 310,000 compounds showed an effect of 50% or more. The effect is printed as a negative number. Only a selection was taken, and strong results are over-represented in it overall.
target: human ether-à-go-go-related gene (hERG) potassium channel (human, UniProt Q12809); test: primary screen, population patch clamp on CHO cells stably expressing hERG; higher = less effect of the substance
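Further: peak tail current of the secondary pulse compared with the same well before compound.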

Sequence of human ether-à-go-go-related gene (hERG) potassium channel (Q12809 whole entry, looked up): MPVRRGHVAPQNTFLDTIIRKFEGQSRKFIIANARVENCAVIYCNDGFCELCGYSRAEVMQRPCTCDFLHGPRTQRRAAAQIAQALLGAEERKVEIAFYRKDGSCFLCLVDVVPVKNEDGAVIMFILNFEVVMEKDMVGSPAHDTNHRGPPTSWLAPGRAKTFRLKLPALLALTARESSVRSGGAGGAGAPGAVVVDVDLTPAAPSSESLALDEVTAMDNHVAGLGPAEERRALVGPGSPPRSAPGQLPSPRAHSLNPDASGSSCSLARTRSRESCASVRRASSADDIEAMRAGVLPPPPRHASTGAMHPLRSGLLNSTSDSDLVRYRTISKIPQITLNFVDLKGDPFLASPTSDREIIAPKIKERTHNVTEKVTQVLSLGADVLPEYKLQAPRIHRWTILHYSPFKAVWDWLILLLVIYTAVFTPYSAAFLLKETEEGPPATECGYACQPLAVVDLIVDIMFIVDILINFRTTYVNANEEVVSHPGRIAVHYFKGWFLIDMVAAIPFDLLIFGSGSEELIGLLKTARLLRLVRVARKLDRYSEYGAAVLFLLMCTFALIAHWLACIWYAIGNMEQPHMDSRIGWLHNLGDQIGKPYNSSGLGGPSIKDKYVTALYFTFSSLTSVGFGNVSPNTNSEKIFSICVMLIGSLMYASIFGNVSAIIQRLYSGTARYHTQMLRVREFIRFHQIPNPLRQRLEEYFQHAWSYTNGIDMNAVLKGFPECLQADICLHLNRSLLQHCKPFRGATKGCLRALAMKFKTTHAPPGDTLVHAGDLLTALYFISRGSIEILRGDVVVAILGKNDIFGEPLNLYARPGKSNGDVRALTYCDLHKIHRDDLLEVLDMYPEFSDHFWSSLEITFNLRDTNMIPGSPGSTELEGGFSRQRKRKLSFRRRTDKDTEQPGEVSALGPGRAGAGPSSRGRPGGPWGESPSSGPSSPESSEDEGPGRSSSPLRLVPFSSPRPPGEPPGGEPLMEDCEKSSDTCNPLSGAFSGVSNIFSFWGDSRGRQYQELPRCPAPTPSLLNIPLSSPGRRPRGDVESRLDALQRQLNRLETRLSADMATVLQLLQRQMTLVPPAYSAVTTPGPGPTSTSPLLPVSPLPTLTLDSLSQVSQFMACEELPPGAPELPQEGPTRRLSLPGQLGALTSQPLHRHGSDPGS

Row | Compound | hERG current change (%, negative = inhibition) at 10uM
1 | Cc1ccc(N(C(=O)c2ccc(S(=O)(=O)N3CCOCC3)cc2)C2C=CS(=O)(=O)C2)cc1 (centres unmarked) | 3.58%
2 | CCCc1nc2ccccc2c(C(=O)O)c1CC | 1.82%
3 | Cc1cccc(N2CCN(C(=O)c3cc(S(=O)(=O)N4CCCC4)cn3C)CC2)c1C | -38%
4 | COc1ccc(N2CCN(CCC(N)=O)CC2)cc1 | 3.39%
5 | Cc1ccc(N(CC(=O)N2CCN(Cc3ccccc3)CC2)S(C)(=O)=O)cc1C | -7.28%
6 | COc1ccc(N(C(=O)Cn2nnc(-c3ccccc3F)n2)C(C(=O)NCC2CCCO2)c2ccc(Cl)cc2)cc1 (centres unmarked) | 22.6%
7 | Nc1cc(Cl)ccc1N1CCOCC1 | -1.57%
8 | Nc1ccccc1SSc1ccccc1N | 27.7%
9 | C=CCNCCOCCOc1ccc(Cl)cc1C(C)(C)C.O=C(O)C(=O)O | 11.2%
10 | Cc1ccc(CN2CCN(Cc3cccc4nccnc34)CC2CCO)cc1 (centres unmarked) | -66.6%
11 | COc1ccccc1Nc1nc(NCc2ccco2)c2ccccc2n1.Cl | -20.3%
12 | Cc1cc(Cl)cc(C)c1OCCOCCNCc1ccccc1.O=C(O)C(=O)O | -52.4%
13 | COc1ccc(N2CCN(CC(=O)c3c(C)n(C)c4ccc(OC)cc34)CC2)cc1 | -4.1%
14 | COc1cccc(C(=O)C2CCCN(Cc3cccc(-n4nc(C)cc4C)c3)C2)c1 (centres unmarked) | -59.4%
15 | Cc1ccccc1C(=O)N1CCC(C(=O)Nc2ccc3c(c2)OCO3)CC1 | 3.97%
16 | COc1ccccc1N1CCN(C(=O)c2cc3c(=O)n4cccc(C)c4nc3s2)CC1 | -11.2%
17 | Cc1cccc(OCC(=O)N=Nc2c(O)[nH]c3ccc([N+](=O)[O-])cc23)c1 | -2.59%
18 | O=C(N/N=C/c1ccccc1[N+](=O)[O-])c1cccs1 | 5.65%
19 | O=C(/C=C/c1ccco1)N1CCN(C/C=C/c2ccccc2)CC1 | -58.8%
20 | Cc1cccnc1NC(=S)NCc1ccco1 | -2.97%
21 | COc1ccc(CN(CC(=O)NCc2ccccc2)C(=O)c2csnn2)cc1 | -26.6%
22 | CCC12OC(=N)C(C#N)(C1C)C(C#N)(C#N)C(c1ccccc1)O2 (centres unmarked) | 2.68%
23 | Cn1c(Cl)nc2c1c(=O)n(Cc1cccc(Br)c1)c(=O)n2C | -35.3%
24 | CC[C@]12CCCN3CCc4c(n(c5ccccc45)C(=O)C1)[C@@H]32 | -75%
25 | c1cncc(-c2ccnc3ncnn23)c1 | -4.79%
26 | CC[n+]1c(/C=C/Nc2ccccc2)oc2ccccc21.[I-] | -70.4%
27 | CCOC(=O)c1c(N)nn(C(=O)C(C)C)c1-c1ccc(OC)cc1 | 22.1%

Row | Compound | hERG current change (%, negative = inhibition) at 10uM
28 | COc1ccc2[nH]c3c(c2c1)CCN1C(=O)N([C@@H](C)C(=O)NCc2ccccc2)C(=O)[C@]31C | 2.42%
29 | O=S(=O)(c1ccc2c(c1)OCCO2)N1CCC(n2nnc3cc(C(F)(F)F)ccc32)CC1 | -16.4%
30 | COc1ccc(C(CNC(=O)C(CCSC)NC(=O)c2ccccc2Cl)N2CCOCC2)cc1 (centres unmarked) | -8.2%
31 | COc1ccccc1/C=N/NC(=O)c1ccc(Cn2nc([N+](=O)[O-])cc2C)cc1 | -12.7%
32 | C/C(CC(=O)N1CCCC1)=N\NC(=O)c1cc2ccccc2cc1O | 4.98%
33 | COC(=O)c1[nH]c2ccccc2c1NC(=O)CN1CCN(Cc2ccc3c(c2)OCO3)CC1 | -73.7%
34 | N#Cc1ccc(Oc2ccc(C(F)(F)F)cc2NC(=O)c2ccc(F)cc2)cc1 | -70.2%
35 | O=C(O)CCN1C(=O)c2ccc(Oc3ccc([N+](=O)[O-])cc3)cc2C1=O | 4.85%
36 | Cc1cc(C(=O)N2CCN(C/C=C/c3ccccc3)CC2)no1 | -14.5%
37 | COc1ccc(NC(=S)N2CCN(C/C=C/c3ccccc3)CC2)cc1 | -24.1%
38 | Cc1ccc(Cl)cc1N1CCN(S(C)(=O)=O)CC1 | -5.31%
39 | O=C(CCn1c(=O)[nH]c2ccsc2c1=O)N1CCN(c2ccc([N+](=O)[O-])cc2)CC1 | -35.2%
40 | O=C(Cc1cn2ccsc2n1)Nc1cccc2cnccc12 | 9.76%
41 | CCC(=O)N(CCC(Cc1ccccc1)c1ccco1)Cc1ccco1 (centres unmarked) | -1.81%
42 | CC(C)Cn1c(N)c(C(=O)COC(=O)c2cnc(Cl)c(Cl)c2)c(=O)n(C)c1=O | -71.1%
43 | Cc1cnn(-c2cc(N/N=C/c3ccc(F)cc3)ncn2)c1 | 5.69%
44 | NC(=O)c1ccccc1NC(=O)NC1CCCCC1 | -6.68%
45 | Cc1nc2nc(C)c(CCC(=O)N3CCOCC3)c(C)n2n1 | -21%
46 | O=C(O)CN(c1ccccn1)S(=O)(=O)c1ccccc1 | -8.38%
47 | c1ccc(CNc2ncnc3c2oc2ccccc23)nc1 | -1.56%
48 | CCn1cc(C(=O)NCc2ccco2)c(=O)c2cc(S(=O)(=O)N3CCCCCC3)ccc21 | -53.3%
49 | O=c1c2ccccc2c2ccccc2c(=O)n1Cc1ccco1 | 3.47%
50 | Oc1ccccc1CNc1nc2ccccc2n1CCN1CCCCC1 | -2.31%
51 | O=C1C2C3C=CC(C2C(=O)N1c1ccc(O)cc1)C1C2C(=O)N(c4ccc(O)cc4)C(=O)C2C31 (centres unmarked) | -10.7%
52 | CC1CCCN(CCCCOc2cccc(Br)c2)C1.O=C(O)C(=O)O (centres unmarked) | -69%
53 | CCS(=O)(=O)NCC(c1cccnc1)N1CCN(c2ccccc2F)CC1 (centres unmarked) | -3.19%
54 | N#Cc1ccc(C23CC4(C2)[C@H](CN(Cc2ccc(-c5ccccc5)cc2)[C@@H]4c2ccccc2)C3c2ccc(C(F)(F)F)cc2)cc1 (some centres unmarked) | 6.84%

Row | Compound | hERG current change (%, negative = inhibition) at 10uM
55 | Cc1cc(C)nc(N2CCCC(C(=O)NCc3ccc4c(c3)OCO4)C2)n1 (centres unmarked) | 20.9%
56 | O=C(N=Nc1c(O)[nH]c2ccccc12)c1ccc(CN2CCOCC2)cc1 | 22.9%
57 | Cc1ccc(C(=O)NC(=S)N2CCN(c3ccc([N+](=O)[O-])cc3)CC2)cc1 | -15.6%
58 | Cc1cccc(NC(=O)CN2C(=O)S/C(=C\c3cc(C)n(C)c3C)C2=O)c1 | -10.7%
59 | CC(=O)Nc1nc(COc2ccccc2)cs1 | -4.04%
60 | Cc1nnc(C)n1N | 12.1%
61 | Nc1c(S(=O)(=O)c2ccccc2)c2nc3ccccc3nc2n1CCN1CCOCC1 | -38.2%
62 | CCN(CC(=O)NCc1ccc(F)cc1)C(=O)c1ccc2c(c1)OCO2 | -5.66%
63 | Cc1noc(C)c1COc1ccc(C(=O)O)cc1 | 17.1%
64 | O=C(C1=C[C@@H](C2CC2)C[C@@H](OCc2ccc(CO)cc2)O1)N1CCN(Cc2ccc3c(c2)OCO3)CC1 | -51.7%
65 | COc1ccc(Br)cc1CNC(C)c1ccccc1 (centres unmarked) | -19.8%
66 | COc1ccc(OCC(O)Cn2c(=N)n(CCN3CCOCC3)c3ccccc32)cc1.Cl (centres unmarked) | -34.7%
67 | COC(=O)c1sccc1-n1cccc1C(=O)C(=O)N1CCCC1 | 14.3%
68 | CCc1ccc(NC(=O)COn2nnc3ccc(S(=O)(=O)N(C)C)cc32)cc1 | -29.1%
69 | O=C(CN1CCOCC1)Nc1cc(Cl)ccc1Cl | -32.5%
70 | COc1cccc(N2CCN(C(=S)Nc3ccccc3)CC2)c1 | 19%
71 | COc1ccccc1N1CCN(CC(=O)Nc2ccc(CN3CCCCC3)cc2)CC1.Cl | -11.5%
72 | Cc1ccc(N(C(=O)c2cccs2)C2C=CS(=O)(=O)C2)cc1 (centres unmarked) | -24.4%
73 | CC(C)N1CCN(Cc2ccc(OCc3ccccc3)cc2)CC1CCO (centres unmarked) | -51.6%
74 | COc1ccc(/C=C2\COc3ccccc3C2=O)cc1OC | -17.1%
75 | Cc1ccc(C(=O)NCCNC(=O)c2ccccn2)cc1 | 12.9%
76 | CN1CCN(c2ccc(NC(=O)c3ccc(Cl)cc3)cn2)CC1 | -53.1%
77 | COC(=O)c1ccc2c(=O)[nH]c(CCl)nc2c1 | 10.7%
78 | O=C(N/N=C/c1ccc([N+](=O)[O-])cc1)C(=O)N1CCCC1 | 13.5%
79 | Cn1c(=O)c2c(nc(SCC(=O)NCc3ccc4c(c3)OCO4)n2Cc2ccc(Cl)cc2)n(C)c1=O | -50.6%
80 | COc1ccc(C(CC(=O)N2CCOCC2)c2c(OC)cc(OC)c3c(-c4ccccc4)cc(=O)oc23)cc1 (centres unmarked) | 12%
